Screening results (PubChem)
S1P1_ag = activates the human S1P1 receptor | S1P1 agonist cell-based reporter assay | activation, % at 4.5 µM | actives 1.5% (n = 16,000) | Sphingosine 1-phosphate receptor 1 (Homo sapiens), P21453 | AID 1044, 2008; in the data active = activation above about 80%
Target sequence (P21453 whole entry, looked up): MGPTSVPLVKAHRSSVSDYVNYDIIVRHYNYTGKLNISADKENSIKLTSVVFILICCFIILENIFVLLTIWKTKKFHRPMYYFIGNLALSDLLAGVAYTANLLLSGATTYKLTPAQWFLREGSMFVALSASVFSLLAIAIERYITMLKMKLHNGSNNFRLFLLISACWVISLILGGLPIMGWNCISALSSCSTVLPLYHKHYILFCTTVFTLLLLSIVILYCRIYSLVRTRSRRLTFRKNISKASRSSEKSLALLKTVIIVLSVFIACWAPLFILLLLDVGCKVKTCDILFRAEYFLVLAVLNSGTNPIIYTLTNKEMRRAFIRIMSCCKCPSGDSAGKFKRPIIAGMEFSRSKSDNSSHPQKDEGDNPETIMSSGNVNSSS
KOR_antag_MB = antagonists of human kappa opioid receptor OPRK1, Maybridge library; Kappa-type opioid receptor (Homo sapiens), P41145; OPRK1 cells, antagonist mode, fluorescence readout; actives 0.4% (n = 16,000); inhibition, % at 9 µM; in the data active = inhibition above about 50%
NOTCH_agonist = agonists of NOTCH signaling; activation, % at 2.5 µM; NOTCH signaling luciferase reporter cells, luminescence; actives 0.4% (n = 15,000); in the data active = activation above about 2.2%
TLR4-MyD88_inh = inhibitors of human TLR4-MyD88 binding; Toll-like receptor 4 (Homo sapiens), O00206; Cell-based TLR4-MyD88 binding inhibition assay; inhibition, % at 10 µM; actives 0.06% (n = 16,000); AID 811, 2007; in the data active = inhibition above about 45%
PME-1_Maybridge = inhibitors of human PME-1 in Maybridge library. recombinant PME-1, FP-Rh probe fluorescence polarization. AID 2291, 2010. inhibition, % at 9 µM. actives 0.5% (n = 16,000). Protein phosphatase methylesterase 1 (Homo sapiens), Q9Y570; in the data active = inhibition above about 30%
* marks the source's active call; other numbers are inactive results. Compounds with a hit are over-represented: about 2.6% of the library has one in this group of screens.

SMILES S1P1_ag KOR_antag_MB NOTCH_agonist TLR4-MyD88_inh PME-1_Maybridge
Cc1cc(=O)oc2cc(OC(=O)N(C)C)c(Cl)cc12 -3 -7 0 -1 2
O=C1c2ccccc2-c2ccc3ccccc3c21 -1 16 0 8 0
N#CC(C#N)=NNc1ccc(C(F)(F)F)cc1 115* 37 -1 -33 30
N#CC(C#N)=NNc1ccc(OC(F)(F)F)cc1 109* 29 0 -23 0
